Test results: PubChem BioAssay AID624304 (Sanford-Burnham Center for Chemical Genomics, 2012)
Out of some 360,000 compounds screened, about 1,800 (0.5%) were called active.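 How the source made its calls: active means interference check ratio from 0.5 to 1.5 plus GFP to RFP signal ratio inhibition reaching or exceeding a fixed threshold (cut at about 30% in these data, passing the limit was not always enough); inactive means the rest.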 The list comes from a sample in which actives are over-represented; it also holds similar structures and randomly drawn compounds.

Assay: gst-4 reporter inhibition in live C. elegans – whole organism, uHTS, GFP/RFP fluorescence ratio, strain VP596, SKN-1 inhibitor project, primary screen (AID 624304)
Conditions: C. elegans VP596 Pgst-4::GFP/RFP ratio, acrylamide-induced, 24 h; at 21.8 µM; active compounds read high
With `CCn1c(=O)n(CC)c2cc(N3CCCC3)c(NC(=O)c3ccccc3Br)cc21` the inhibition was -26.6% (inactive). With `CCOc1cc2[nH]c(=S)n(CCN3CCCCC3C)c(=O)c2cc1OCC` (stereo unspecified) the inhibition was -6.45% (inactive). For `CCCc1cc(=O)n2[nH]c(SCc3ccccc3)nc2n1`, the inhibition was 11.9% (inactive). With `Nc1nonc1-c1noc(-c2ccc(Br)o2)n1` the inhibition was 34.9% (inactive). For `Cc1cccc2cc(C#N)c(N3CCCC3)nc12`, the inhibition was 32.6% (active). With `CCOC(=O)/C=C/c1ccc(C(F)(F)F)cc1S(=O)(=O)NC(C)(C)C` the inhibition was 3.66% (inactive). For `O=S1(=O)CSCS(=O)(=O)C1`, the inhibition was 10.6% (inactive). For `Brc1ccc(-c2nnc(-c3ccccc3)o2)o1`, the inhibition was 47.1% (active). With `C[C@H]1NS(=O)(=O)c2cc(Cl)ccc2O[C@@H]1c1ccccc1` the inhibition was 12.8% (inactive). In the case of `COCCn1cnnc1SCC(=O)Nc1cccc(S(=O)(=O)N2CCCCC2)c1`, the inhibition is reported as 47% (active). In the case of `Cc1cccc(OCC(=O)Nc2ccccc2F)c1`, the inhibition is reported as 11.3% (inactive). For `O=C(NC1CCCCCCC1)c1cccs1`, the inhibition was 22.3% (inactive). In the case of `O=C(O)c1cccc2c1C(=O)N(C1CCCC1)C2`, the inhibition is reported as -4.43% (inactive). In the case of `CC(C)C1CCN(C(=O)C2CCC(=O)N(C3CCCCCC3)C2)CC1` (stereo unspecified), the inhibition is reported as -2.6% (inactive). In the case of `COc1cccc(CNc2nc(NCc3cccs3)nc3ccsc23)c1`, the inhibition is reported as 6.96% (inactive). With `COc1cccc(OC)c1C(=O)Nc1ccc(Cc2ccncc2)cc1` the inhibition was -3.1% (inactive). In the case of `CCCCNC(=O)CSc1nc2ccc(NC(=O)CSc3nnc(COc4ccccc4C)n3C)cc2s1`, the inhibition is reported as 39.2% (active). For `Cc1cccc(C(=O)N[C@H](C(=O)NCc2cccs2)C(C)C)c1`, the inhibition was 1.58% (inactive). With `O=C(Oc1ccc(-c2nc(-c3ccccn3)no2)cc1)c1ccccc1` the inhibition was 26.9% (inactive). In the case of `C=CCCC(=O)N1C[C@H]2CON(C)[C@H]2C[C@H]1c1cccc(Nc2ccccc2)c1`, the inhibition is reported as 3.69% (inactive). With `CC(=O)N(CN1C(=O)C2C3C=CC(C3)C2C1=O)c1cccc(Cl)c1` (stereo unspecified) the inhibition was 16.7% (inactive). With `Oc1cccc2cc(-c3ccncc3)cnc12` the inhibition was -1.84% (inactive). For `CN(C)/C=N/c1cc(=O)n(C)c(=O)n1CC1CC1`, the inhibition was 8.63% (inactive). With `CC(Oc1ccc(Cl)cc1Cl)C(=O)/C=C/N(C)C` (stereo unspecified) the inhibition was -7.74% (inactive). For `CCCNC(=O)C1CC(=O)N(c2ccc(OCc3ccccc3)cc2)C1` (stereo unspecified), the inhibition was 5.65% (inactive). For `Cc1ccc(C)c(NC(=O)COC(=O)c2nn(C)c(=O)c3ccccc23)c1`, the inhibition was 0.693% (inactive). With `Cc1onc(-c2ccccc2Cl)c1C(=O)N(Cc1ccc(N(C)C)cc1)C(C)C` the inhibition was -21.5% (inactive). In the case of `CN(C(=O)c1ccccc1)c1nccnc1C#N`, the inhibition is reported as -2.1% (inactive). In the case of `CCCC(=O)N1CCC1(C)C(=O)NCc1ccc(C(C)C)cc1` (stereo unspecified), the inhibition is reported as 14.8% (inactive). In the case of `O=C(CCCN1C(=O)/C(=C/c2cccs2)SC1=S)Nc1ccc(O)cc1`, the inhibition is reported as 38.3% (active). With `COc1ccccc1Cn1c(C)nnc1-c1cnn(C)c1N` the inhibition was 10.4% (inactive). For `COc1ccc(CC(NC(C)=O)C(=O)N2CCN(C(=O)Nc3cccc(Cl)c3)CC2)cc1OC` (stereo unspecified), the inhibition was 40.7% (active). In the case of `O=Cc1c(Cl)cccc1Cl`, the inhibition is reported as 2.42% (inactive). With `CC[n+]1c(C)n(-c2ccccc2)c2ccc(NC(C)=O)cc21` the inhibition was -12.4% (inactive). In the case of `CS(=O)(=O)N(CC(O)Cn1c2ccccc2c2ccccc21)c1cccc2ccccc12` (stereo unspecified), the inhibition is reported as 5.96% (inactive). For `Cc1ccc(-c2nc3ccc(Br)cn3c2Cc2ccccc2C(F)(F)F)cc1`, the inhibition was 35.2% (active). For `CCc1ccc(-c2nc(SCC(=O)NC3CCCC3)n[nH]2)cc1`, the inhibition was 3.3% (inactive). With `COc1ccc(C(=O)NC(=S)Nc2ccccc2N2CCN(S(C)(=O)=O)CC2)cc1OC` the inhibition was 41% (active). In the case of `CCCC1C(=O)N2C(N(C)C)=Nc3ccc(C)cc3N2C1=O` (stereo unspecified), the inhibition is reported as 11.9% (inactive). For `C=CCC1(C(=O)N(C)Cc2ccccc2)CCN(C(=O)OC(C)(C)C)CC1`, the inhibition was 4.4% (inactive). With `CCCc1cc(C(=O)Nc2ccc(Cl)cn2)cs1` the inhibition was 35% (active). With `COc1ccc(CNC(=O)c2ccc(Br)s2)cc1OC` the inhibition was -0.0485% (inactive). In the case of `CCC(=O)N1CCc2cc(S(=O)(=O)CCC(=O)N3CCN(c4ccccc4F)CC3)ccc21`, the inhibition is reported as 20.2% (inactive). In the case of `Cc1ccc(-c2ccnc3nc(Sc4ncc(C(F)(F)F)cc4Cl)nn23)cc1`, the inhibition is reported as 41.4% (active). For `Cc1cc(C)c2cc(C#N)c(N3CCNCC3)nc2c1`, the inhibition was 5.2% (inactive). In the case of `CCC(Cc1ccccc1)NS(=O)(=O)c1ccc2c(c1)NC(=O)CS2` (stereo unspecified), the inhibition is reported as -5.64% (inactive). With `O=C(NCCCn1ccnc1)c1cc(-c2ccccc2)on1` the inhibition was 8.95% (inactive). For `c1csc(-c2nc(-c3ccncc3)no2)c1`, the inhibition was 47.4% (active). For `COc1ccc(-c2c(C(C)=O)c(C)nc3sc4c(=O)n(-c5ccc(C)cc5)nnc4c23)cc1`, the inhibition was 12.1% (inactive). In the case of `Cc1cc(Br)cn2c(Cc3ccccc3C(F)(F)F)c(-c3ccc(Cl)cc3)nc12`, the inhibition is reported as 12.9% (inactive). In the case of `COCCn1c(SCc2nc3cc(OC)c(OC)cc3c(=O)[nH]2)nnc1-c1ccncc1`, the inhibition is reported as 13.8% (inactive). In the case of `CC(Sc1nncn1C)C(=O)NCCC1=CCCCC1` (stereo unspecified), the inhibition is reported as -8.96% (inactive). With `COCCN1C(=O)N(c2ccc(Cl)cc2)C(=O)C1CC(=O)Nc1cc(OC)cc(OC)c1` (stereo unspecified) the inhibition was 17% (inactive). In the case of `COc1ccc(C(=O)N(C)CC(O)c2ccccc2)cc1OC1CCN(C(C)=O)CC1` (stereo unspecified), the inhibition is reported as -1.73% (inactive). With `Cc1oc(-c2cccc(Cl)c2)[n+]([O-])c1C` the inhibition was 20.3% (inactive). In the case of `Cc1nc2ncnn2c(C)c1CCC(=O)N1CCN(C(=O)c2ccco2)CC1`, the inhibition is reported as -8.68% (inactive). For `O=C(NCCC1=CCCCC1)c1ccc(Cl)c([N+](=O)[O-])c1`, the inhibition was 7.85% (inactive). In the case of `C#CCN(C[C@H]1[C@H](OC(=O)NC2CCCC2)[C@H](OC(=O)NC2CCCC2)C[C@H]2C(=O)N(c3ccccc3)C(=O)[C@@H]12)S(=O)(=O)c1ccc(C)cc1`, the inhibition is reported as 11.9% (inactive). With `Cc1cc(N)n(-c2ccc(S(=O)(=O)N3CCCC3)cc2[N+](=O)[O-])n1` the inhibition was -11.2% (inactive). In the case of `O=C(Nc1ccc2c(c1)CCC2)c1ccc(Br)s1`, the inhibition is reported as 9.29% (inactive). In the case of `CC1Cc2ccccc2N1C(=O)CSc1nc2ccccc2o1` (stereo unspecified), the inhibition is reported as 30.1% (active). With `Cc1onc(-c2ccccc2Cl)c1C(=O)NCCn1ccc2ccccc21` the inhibition was 39.7% (active). In the case of `COCCn1c(=NC(=O)c2ccccc2[N+](=O)[O-])sc2cc(S(C)(=O)=O)ccc21`, the inhibition is reported as 0.193% (inactive). For `Cc1ccc(-c2ccc(CN3C(C(C)C)C(=O)N(Cc4cn(CCC5OCCO5)nn4)CCS3(=O)=O)cc2)cc1` (stereo unspecified), the inhibition was 12.6% (inactive). In the case of `O=C(C1CCCO1)N1CCN(C(=O)C23CC4CC(CC(C4)C2)C3)CC1` (stereo unspecified), the inhibition is reported as 24.4% (inactive). With `CCCCOc1ccc(-c2nnc(-c3ccco3)o2)cc1` the inhibition was 64.9% (active). In the case of `COc1cc2ccccc2cc1C(=O)Nc1ccncc1`, the inhibition is reported as 36.2% (active). In the case of `CCCCCCCC(=O)OC(CN1CCCCCC1)CN1CCCC1=O` (stereo unspecified), the inhibition is reported as 0.0276% (inactive). With `COc1ccc(C(O)c2nc(-c3ccc(OC)nc3)cs2)cc1` (stereo unspecified) the inhibition was -3.44% (inactive). With `Fc1ccc(-c2csc(-c3ccc(C4SCCS4)cc3)n2)cc1F` the inhibition was -2.79% (inactive). For `C=CCn1c(CC(=O)Nc2cccc(OC)c2)nnc1SCC(=O)NC1CCCCC1`, the inhibition was 37.9% (active). With `Cc1ccc(-c2nc3c(Cl)cc(C(F)(F)F)cn3c2Cc2cccc(Cl)c2)cc1` the inhibition was 9.6% (inactive). For `CCCOc1ccc(-c2c(C(=O)N/N=C/c3ccco3)nnn2-c2nonc2N)cc1`, the inhibition was 3.6% (inactive). For `CCN(CC)C(=O)CSc1nc2ccccc2o1`, the inhibition was 0.512% (inactive). With `COc1ccc(N2C(=O)C(CC(=O)Nc3ccc(F)cc3)N(CCc3cccs3)C2=O)cc1` (stereo unspecified) the inhibition was -3.33% (inactive). For `COCCN(C(=S)Nc1cccc(Cl)c1C)C(C)c1ccco1` (stereo unspecified), the inhibition was 2.25% (inactive). With `COc1ccccc1C1=CC(=O)C[C@H](c2ccc(F)cc2)C1` the inhibition was 8.41% (inactive). For `CCCCNC(=O)C1(O)c2ccccc2NC(=O)N1c1ccc(Cl)cc1` (stereo unspecified), the inhibition was 19.1% (inactive). With `N#CC(=C1CCCC1)c1nc(-c2ccc(Cl)cc2)cs1` the inhibition was -17.2% (inactive). For `CCc1ccc(C(=O)NC(=S)Nc2ccccc2N2CCOCC2)cc1`, the inhibition was 11% (inactive). For `CCc1nc2c(OCc3ccc(C(=O)OC)cc3)cccn2c1N(C)C(=O)C(C)C`, the inhibition was 7.01% (inactive). For `CC1(C(=O)NS(=O)(=O)c2cccs2)CCN1C(=O)Cc1ccc(-c2ccccc2)cc1` (stereo unspecified), the inhibition was 35.1% (active). For `CCC(=O)Nc1c(C)n[nH]c1C`, the inhibition was -5.42% (inactive). For `Fc1cccc(CSc2nnc3ccc(-c4ccncc4)nn23)c1`, the inhibition was -27.4% (inactive). For `COc1ccc2c(c1)c1ncn(Cc3ccccn3)c(=O)c1n2C`, the inhibition was -9.72% (inactive). With `CCc1ccc2oc(-c3ccc(N)cc3)nc2c1` the inhibition was 39.8% (active). With `Cc1nonc1C1CCCN1Cc1nc(-c2ccc(F)cc2F)oc1C` (stereo unspecified) the inhibition was 10% (inactive). In the case of `Cn1c(SCC(=O)OC2CCCCC2)nnc1-c1ccc(S(=O)(=O)N2CCCC2)cc1`, the inhibition is reported as -4.66% (inactive). In the case of `COc1ccc(-c2nc(CS(=O)CC(=O)NCc3cccnc3)c(C)o2)cc1OC` (stereo unspecified), the inhibition is reported as 0.495% (inactive). In the case of `O=C(CSc1ccccc1)Nc1cccc(S(=O)(=O)N2CCCCC2)c1`, the inhibition is reported as 12.9% (inactive). In the case of `COc1ccc(-c2nc(CS(=O)CC(=O)NCc3ccccn3)c(C)o2)cc1` (stereo unspecified), the inhibition is reported as 37.6% (active).
